PubChem BioAssay AID1159580 (chemical genetic matrix, 2015)
Where “and” joins values, the source holds several entries; their conditions need not be identical. Identical values can stand only once. Screen size: about 5,500 compounds; about 2,000 (36%) were called active. Inconclusive results (about 18%) are left out. Cut-off read from the data, not from the text of the source: active = normalized growth mostly below about 0.91 (no sharp cut-off); inconclusive = no clear call, values can overlap the other calls; inactive = mostly above about 0.92. The list shows a part of the results.

Test: chemical genetic growth profiling, strain panel (AID 1159580);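 note: tested at 20 µM; growth read once vehicle control cultures reached saturation at 30 °C; 1 = growth at the plate median or of vehicle wells; lower values mean less growth of the strain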
Details: S. cerevisiae deletion strains, growth OD

Measured: normalized growth

CNCCC=C1c2ccccc2CCc2ccccc21
inactive: locus YAL013W, strain DEP1, hits give low values 1.01 | locus YAL021C, strain ccr4, hits give low values 0.919 | locus YAL030W, strain snc1, hits give low values 0.975 | locus YAL040C, strain CLN3, hits give low values 1.01 | locus YBL061C, strain skt5, hits give low values 0.983 | locus YBR009C, strain hhf1, hits give low values 0.989 | locus YBR021W, strain FUR4, hits give low values 1.02 | locus YBR023C, strain chs3, hits give low values 0.956 | locus YBR171W, strain sec66, hits give low values 0.952 | locus YBR229C, strain ROT2, hits give low values 1.01 | locus YBR231C, strain swc5, hits give low values 0.996 | locus YBR279W, strain paf1, hits give low values 0.971 | locus YCL011C, strain gbp2, hits give low values 0.965 | locus YCL016C, strain dcc1, hits give low values 0.946 | locus YCL029C, strain bik1, hits give low values 1.04 | locus YCL061C, strain MRC1 (second series), hits give low values 0.998 | locus YCL061C, strain MRC1, hits give low values 0.981 | locus YCL069W, strain vba3, hits give low values 0.976 | locus YCR088W, strain abp1, hits give low values 0.978 | locus YDL005C, strain med2, hits give low values 0.955 | locus YDL035C, strain GPR1, hits give low values 1 | locus YDL040C, strain nat1, hits give low values 0.974 | locus YDL074C, strain BRE1, hits give low values 1.03 | locus YDL101C, strain DUN1, hits give low values 1.02 | locus YDL134C, strain PPH21, hits give low values 1.01 | locus YDL185W, strain tfp1, hits give low values 1.02 | locus YDL192W, strain arf1, hits give low values 1.02 | locus YDR001C, strain nth1, hits give low values 0.986 | locus YDR069C, strain doa4, hits give low values 0.929 | locus YDR101C, strain arx1, hits give low values 1.03 | locus YDR137W, strain rgp1, hits give low values 1.1 | locus YDR150W, strain NUM1, hits give low values 1.01 and 1 | locus YDR159W, strain sac3, hits give low values 0.955 | locus YDR162C, strain NBP2, hits give low values 1 | locus YDR195W, strain ref2 1 | locus YDR297W, strain sur2, hits give low values 0.99 | locus YDR318W, strain mcm21, hits give low values 1.03 | locus YDR334W, strain swr1, hits give low values 0.957 | locus YDR335W, strain msn5, hits give low values 0.963 | locus YDR363W, strain ESC2, hits give low values 0.951 | locus YDR388W, hits give low values 1.02 | locus YDR392W, strain spt3, hits give low values 0.939 | locus YDR502C, strain sam2, hits give low values 1.03 | locus YEL003W, strain gim4, hits give low values 0.972 | locus YEL037C, strain rad23, hits give low values 0.967 | locus YEL061C, strain CIN8 (second series), hits give low values 0.972 | locus YEL061C, strain CIN8, hits give low values 1.01 | locus YER002W, strain NOP16, hits give low values 1.03 | locus YER015W, strain faa2, hits give low values 0.978 | locus YER016W, strain bim1, hits give low values 0.97 | locus YER110C, hits give low values 1.01 | locus YER111C, strain swi4, hits give low values 0.953 | locus YER155C, strain BEM2 (second series), hits give low values 0.917 | locus YER155C, strain BEM2, hits give low values 1 | locus YER167W, strain BCK2, hits give low values 1 | locus YFR010W, strain ubp6, hits give low values 0.958 | locus YGL078C, strain dbp3, hits give low values 1.01 | locus YGL086W, strain mad1, hits give low values 1.01 | locus YGL167C, strain pmr1, hits give low values 0.971 | locus YGL173C, strain kem1, hits give low values 0.968 | locus YGL227W, strain vid30, hits give low values 0.966 | locus YGL240W, strain doc1, hits give low values 1.01 | locus YGL248W, strain PDE1, hits give low values 1.01 | locus YGL253W, strain hxk2, hits give low values 0.981 | locus YGR078C, strain PAC10, hits give low values 1.03 and 0.991 | locus YGR135W, strain pre9, hits give low values 1.02 | locus YGR229C, strain SMI1, hits give low values 1.03 and 0.97 | locus YGR252W, strain gcn5, hits give low values 1.14 | locus YHR013C, strain ard1, hits give low values 0.885 | locus YHR027C, strain rpn1, hits give low values 0.978 | locus YHR030C, strain SLT2, hits give low values 1.01 and 0.966 | locus YHR079C, strain IRE1 (second series), hits give low values 1.03 | locus YHR079C, strain IRE1, hits give low values 0.974 | locus YHR094C, strain hxt1, hits give low values 1.01 | locus YHR129C, strain ARP1, hits give low values 1.01 | locus YHR142W, strain chs7, hits give low values 0.961 | locus YHR200W, strain rpn10, hits give low values 1.02 | locus YIL066C, strain RNR3, hits give low values 1.02 | locus YIL073C, strain SPO22, hits give low values 1.09 | locus YIL125W, strain kgd1, hits give low values 1.01 | locus YIR030C, strain dcg1, hits give low values 1.02 | locus YJL092W, strain hpr5, hits give low values 0.991 | locus YJL095W, strain BCK1 (second series), hits give low values 0.965 | locus YJL095W, strain BCK1, hits give low values 1.01 and 0.961 | locus YJL115W, strain asf1, hits give low values 0.961 | locus YJL129C, strain trk1, hits give low values 0.978 | locus YJL134W, strain LCB3, hits give low values 1.01 | locus YJL154C, strain vps35, hits give low values 0.973 | locus YJL164C, strain tpk1, hits give low values 0.978 | locus YJL166W, strain qcr8, hits give low values 0.989 | locus YJL168C, strain set2, hits give low values 1.01 | locus YJL187C, strain SWE1 (second series), hits give low values 1.02 | locus YJR043C, strain POL32, hits give low values 1.02 | locus YJR066W, strain TOR1, hits give low values 0.923
active: locus YAL026C, strain drs2, hits give low values 0.854
